Source: PubChem BioAssay AID1766 (National Center for Advancing Translational Sciences (NCATS), 2009)
The campaign covered roughly 290,000 compounds. Fewer than 10 were called active. Not shown: some 3% with an inconclusive outcome. The call rests on the fitted dose curve; in most records, active means well fitted curve in the direction sought with a large enough effect in the polarisation (not every such curve was filed as active); inconclusive means small, poorly fitted or top-dose-only effect, or effect the other way, or a change in a side signal; inactive means no such curve, though single readings can be large or run the other way; the % refers to the polarisation. Only a sample is shown.

Assay: qHTS Assay for Inhibitors Targeting the Menin-MLL Interaction in MLL Related Leukemias: Competition With Fluorescein Labeled MLL-derived Peptide; further: % of control where 0% means no effect
Details: Fluorescence polarization, fluorescein-MLL peptide displacement from menin; series mostly up to 61.4 µM; FP activity change: at the top concentration
Description: qHTS Assay for Inhibitors Targeting the Menin-MLL Interaction in MLL Related Leukemias NIH Chemical Genomics Center [NCGC] NIH Molecular Libraries Probe Centers Network [MLPCN] MLPCN Grant: MH084875-01A1 Assay Submitter (PI): Jolanta Grembecka, Tomasz Cierpicki, University of Virginia Translocations of the MLL (Mixed Lineage Leukemia) gene are frequently found in human leukemias affecting both children and adults. Fusion of MLL to one of more than 60 genes results in generation of oncogenic proteins upregulating Hox genes, which are vital to blood cell development. Patients harboring fusion of the MLL gene suffer from aggressive leukemias and respond poorly to available therapies. All of the oncogenic fusion proteins have a preserved N-terminal fragment of MLL that has been identified to interact with menin. It has been recently discovered that association with menin is critical to the leukemogenic activity of the MLL fusion oncoproteins. Selective targeting of the menin-MLL interaction could provide an attractive therapeutic approach to develop novel drugs for MLL-related leukemias. Small molecules blocking the menin-MLL interaction should reverse the oncogenic potential of MLL fusion proteins. We have developed and optimized a fluorescence polarization-based assay for the identification of Menin-MLL inhibitors. The assay was run employing two different MLL-derived peptides. The present assay uses a 12 amino acid peptide labeled with fluorescein at its N-terminus. This peptide consists of the menin high affinity binding motif from MLL and is potently bound by menin. Another peptide with a mutated sequence, labeled with Texas Red, was used in parallel as a less stringent screen for inhibitors.
The Menin protein, the MLL-wild type (w.t.) derived peptide (N-terminal 12 amino acids), the MLL-derived peptide labeled with Texas Red and the MLL-w.t. peptide labeled with Fluorescein were kindly supplied by laboratory of Dr. Jolanta Grembecka, University of Virginia. All protein and peptide solutions were stored in single use aliquots at -80C. The Eu3+ Cyrptate-conjugated mouse monoclonal antibody anti-6 Histidine (Eu3+-AB) and the Streptavidin-XL665 conjugate (XL665) were purchased from Cisbio International (Bedford, MA). All antibody and XL665 conjugate solution stocks were stored in single use aliquots at -20C. The Buffer components for all assays were purchased from Sigma-Aldrich (St. Louis, MO) and Invitrogen (Carlsbad, CA). FP Assay Reagents: 1. FP reaction buffer: 50 mM Tris-HCl pH 7.5, 50 mM NaCl, 1mM DTT. Before use, 0.05% BSA is added. 2. Menin protein, MLL-w.t. labeled with fluorescein, MLL-mutant peptide labeled with texas red. Stored in singe use aliquots at -80C. 3. MLL-w.t. unlabeled peptide as positive control: 10 uM final in FP buffer. FP Assay Procedure: 1. Prepare Menin at 200 nM, MLL-w.t.-fluorescein at 25 nM, and MLL-mutant-texas red at 50 nM mixture in FP buffer. 2. Prepare Menin at 200 nM, MLL-w.t.-fluorescein at 25 nM, MLL-mutant-texas red at 50 nM, and 10 uM MLL-w.t. unlabeled mixture in FP buffer. 3. Prepare MLL-w.t.-fluorescein at 25 nM and MLL-mutant-texas red at 50 nM mixture in FP buffer. 3. Dispense 4 ul per well of reagent in step 1 in columns 2, 4 - 48 in a black 1536 well plate, dispense 4 ul per well of reagents from steps 2 and 3 in columns 1 and 3 respectively. Incubate plate at ambient for 15 minutes. 4. Transfer 23 nl per well of compound to plate and incubate at ambient for 1 hr. 5. Read fluorescence polarization for each label using the PerkinElmer Envision. Envision protocol for fluorescein: FITC FP Dual Enh Mirror, Excitation filter 480, Emission filter (1) P-pol 535, Emission filter (2) S-pol 535 Envision protocol for texas red: FP Dual Enh Mirror, Excitation filter 555, Emission filter (1) P-pol 632, Emission filter (2) S-pol 632

FP activity change, inactive:
CC(C)[C@@H]1COC(c2cccc(C3=N[C@H](C(C)C)CO3)c2)=N1 1.68%
COc1ccc(OCc2cc(C(=O)N3CCCC3)no2)c2ccccc12 -0.316%
c1cnc(N2CCN(c3ccc4ccccc4n3)CC2)nc1 -2.01%
Cc1cc(=O)n2[nH]c(-c3cccc(Cl)c3)cc2n1 -4.41%
CCCCCC(O)(CCN1CCCCC1)c1ccccc1 (configuration not stated) -1.88%
Cc1cc(C)cc(OCC(=O)NC(C)c2ccccc2)c1 (configuration not stated) 6.39%
O=c1[nH]cccc1-c1nc2ccccc2n1Cc1ccc(Cl)cc1 -1.47%
CCCc1cc(=O)n2[nH]c(C)c(-c3ccc(Cl)cc3)c2n1 -3.54%
O=C1CCN(CCc2ccccc2)CCN1CCOc1ccccc1 -5.61%
Cc1cc(C)c(C#N)c(Nc2cccc(Br)c2)n1 -1.91%
O=C(NCCS(=O)(=O)N1CCN(c2ccccc2F)CC1)c1ccc(Br)o1 -2.26%
CCc1ccccc1OCC(=O)Nc1ccc2c(c1)OCCO2 -1.07%
Oc1ccc(C2Nc3cccc4cccc(c34)N2)cc1 1.81%
Cc1ccc(-c2csc(NC3OC(=O)c4ccccc43)n2)cc1 (configuration not stated) 0.604%
Cc1n[nH]c(=O)c2c1nnn2Cc1ccc(F)cc1 1.28%
COc1ccc(NC(=O)C/C(C)=N/NC(=O)c2cnccn2)cc1Cl -0.652%
CS(=O)(=O)N1CCN(C(=O)CSc2ccccc2)CC1 0.441%
COc1ccc2c(c1)c(C(=O)N/N=C/c1cccs1)c(C)n2C -1.26%
CC(C)OC(=O)c1ccc(COc2ccc3ccc(=O)oc3c2)o1 0.0912%
CNC(=O)c1sc(Nc2ccc(OCc3ccccc3)cc2)nc1C -0.434%
Cc1cccc(C)c1NC(=S)N1CCCCCC1 10.5%
Cc1ccc(O)c(CNc2nc3ccccc3[nH]2)c1 0.249%
COCCNC(=O)c1ccc2nc(Cc3ccc(OC)c(OC)c3)oc2c1 0.18%
CCCc1cc(=O)[nH]c(SCC(=O)N2C(C)CCCC2C)n1 (configuration not stated) 1.47%
COc1cc(CNCc2ccc(OC)c3ccccc23)cc(OC)c1OC -0.733%
Cc1ccc2oc(C(=O)N3CCN(C)C[C@@H]3C(C)C)c(C)c2c1 -0.0815%
O=C(Nc1cccc(C(F)(F)F)c1)c1cc(Br)cc(Br)c1O -4.54%
CC(C)(C)c1ccc(SCCc2ccncc2)cc1 -0.793%
COc1ccc(C(C(=O)NC(C)(C)C)N(Cc2ccc(F)cc2)C(=O)CCC(=O)Nc2cc(C)on2)cc1 (configuration not stated) 5.96%
CCOC(=O)c1ccc(NC(=O)Cc2cccs2)cc1 3.73%
CCOc1ccc(N/C=C/C(=O)c2ccccc2)cc1 -1.74%
COc1ccc(N2CCN(S(=O)(=O)CCNC(=O)C34CC5CC(CC(C5)C3)C4)CC2)cc1 -5.62%
COc1ccc(/C=N/OCc2ccccc2C#N)c(OC)c1 -2.05%
CCn1c(SCC(=O)NC2CC2)nnc1-c1ccccc1OC 0.14%
COc1cc2ccccc2cc1C(=O)Nc1ccccc1C -3.04%
CSCCNC(=O)c1ccc2nc(Cc3ccccc3F)oc2c1 2.14%
CC(c1ccccn1)N(C)C(=O)c1ccc2nc(Cc3cccc(Cl)c3)oc2c1 (configuration not stated) 1.12%
CCCOc1ccc(/C=N/NC(=O)C2CC2)c(OCCC)c1 -5.37%
O=C(CN1CCc2cc3c(cc2C1)OCCCO3)Nc1ccccc1 1.44%
CCn1cc(/C=C(\NC(=O)c2cc(OC)c(OC)c(OC)c2)C(=O)N2CCN(C)CC2)c2ccccc21 0.178%
COc1cccc(NC(=O)C2CCCN(c3ncnc4c3nc3n4CCCCC3)C2)c1 (configuration not stated) 0.562%
CCCc1ccc(OCCNC(=O)c2ccccc2Br)cc1 -4.26%
O=S(=O)(NCc1ccc(Cl)cc1Cl)c1cccs1 -3.15%
CC(CN1CCCCC1)c1ccccc1 (configuration not stated) 4.36%
COc1ccc(/C(C)=N\NC(=O)c2ccc(-c3ccccc3)cc2)c(F)c1 -4.21%
Cc1ccccc1NC(=O)CSc1nc2ccc(Nc3nc(N4CCOCC4)nc(N4CCOCC4)n3)cc2s1 1.23%
CCOC(=O)Nc1ccc2c(c1)N(C(=O)CCCl)c1ccccc1[S@]2=O -0.773%
CSc1nccc(NC(=O)c2ccc(C(C)(C)C)cc2)n1 -1.11%
O=C(c1cc(COc2cccc(C(F)(F)F)c2)on1)N1CCSCC1 1.74%
Oc1ccccc1-c1cc(-c2ccc(Cl)cc2)n[nH]1 -1.42%
CC1CCC2CCCCC2N1C(=O)c1cc([N+](=O)[O-])cc([N+](=O)[O-])c1 (configuration not stated) 1.44%
Cc1ccc(C(=O)Nc2nnc(C3=COCCO3)o2)cc1C -0.415%
N#C[C@]1(S(=O)(=O)c2ccccc2)C[C@@H]2ON=C(c3cccc(Br)c3)[C@@H]2C1 6.98%
O=C(N/N=C/c1cccc(OCc2ccccc2)c1)c1ccc(Br)o1 2.42%
N#CC(C#N)=CN=c1ccn(Cc2ccc(Cl)cc2Cl)cc1 -5.78%
FC(F)(F)C1CCCN(c2nsc3ccccc23)C1 (configuration not stated) -1.66%
N=c1oc2ccccc2cc1C(=O)NCc1ccccc1 15.1%
COCCCNc1nc2c(-c3cccc(C)c3)nnn2c2ccc(Cl)cc12 -4.76%
O=C(NCCNc1ccccc1[N+](=O)[O-])c1ccccc1F -2.51%
N#CCc1ccc(NC(=O)c2ccccc2C(=O)Nc2ccc(CC#N)cc2)cc1 -1.6%
CCn1cc(CN2CCC(C(=O)Nc3cccc(-c4cccc(Cl)c4)c3)CC2)c(C)n1 -0.667%
Cc1ccc(CCNC(=O)c2ccc3nc4ccccc4c(=O)n3c2)cc1 -0.476%
